Compound activity (PubChem)
Tb PFK inh-1: qHTS Assay to Find Inhibitors of T. brucei phosphofructokinase | T. brucei PFK, ADP-Glo luminescence | Potency, µM (doses to about 57.5 µM), actives largely listed as inhibitors | ATP-dependent 6-phosphofructokinase (Trypanosoma brucei brucei), O15648 | AID 485367, 2010 | 330,000 compounds, 0.17% hits; note: nearly all actives have a fitted effect of over 60% in size
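Activity is normalized to no-enzyme wells (full inhibition) and 1.25 nM enzyme wells (no inhibition). Reaction: 0.5 mM F6P, 0.1 mM ATP, 45 min RT, ADP-Glo luminescence; concentration-response curves fitted and classed by quality.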
Tb PGK inh: qHTS Assay to Find Inhibitors of Phosphoglycerate Kinase; AID 602233, 2012; 380,000 compounds, 0.043% hits; Phosphoglycerate kinase, glycosomal (Trypanosoma brucei brucei), P07378; Potency, µM (top dose mostly 57.5 µM), hits mostly inhibitors; PGK/GAPDH coupled, Kinase-Glo luminescence, 60 min; note: nearly all actives have a fitted effect of over 60% in size
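Recombinant glycosomal PGK reaction used 1,3-bisphosphoglycerate generated in-well by GAPDH (100nM final) in 100mM TEA pH 7.6, 5mM MgCl2, 0.01% Tween-20. After 60 minutes at room temperature, ATP was read by Kinase-Glo Plus luminescence end-point.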
Pin1 inh: qHTS Assay to Find Inhibitors of Pin1. AID 504891, 2011. Potency, µM (highest dose often 115 µM), most hits filed as inhibitors. 390,000 compounds, 0.009% hits. Pin1 FP peptide displacement, HiFluor488, 10 min; active = well fitted inhibition curve with a large enough effect in the polarisation, with a control signal flat, not every such curve was filed as active; inconclusive = small, poorly fitted or top-dose-only effect, or effect the other way, or a change in a side signal; inactive = no such curve, though single readings can be large or run the other way; the % refers to the polarisation
Target sequence (Q13526 whole entry, looked up): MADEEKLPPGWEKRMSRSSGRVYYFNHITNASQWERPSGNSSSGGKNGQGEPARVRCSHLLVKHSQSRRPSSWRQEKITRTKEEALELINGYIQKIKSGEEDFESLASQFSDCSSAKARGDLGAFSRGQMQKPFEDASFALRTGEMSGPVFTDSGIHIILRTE
PI5P4Ka inh: qHTS for Inhibitors of phosphatidylinositol 5-phosphate 4-kinase (PI5P4K); PI5P4Kalpha enzyme, ADP-Glo luminescence, 60 min; hits give low values; 330,000 compounds, 1.2% hits; max response, %; Phosphatidylinositol 5-phosphate 4-kinase type-2 alpha (Homo sapiens), P48426; active = max response of -50% or lower; inconclusive = between -30% and -50%; inactive = -30% or higher; note: value at the top dose of about 77 µM
Target sequence (P48426 whole entry, looked up): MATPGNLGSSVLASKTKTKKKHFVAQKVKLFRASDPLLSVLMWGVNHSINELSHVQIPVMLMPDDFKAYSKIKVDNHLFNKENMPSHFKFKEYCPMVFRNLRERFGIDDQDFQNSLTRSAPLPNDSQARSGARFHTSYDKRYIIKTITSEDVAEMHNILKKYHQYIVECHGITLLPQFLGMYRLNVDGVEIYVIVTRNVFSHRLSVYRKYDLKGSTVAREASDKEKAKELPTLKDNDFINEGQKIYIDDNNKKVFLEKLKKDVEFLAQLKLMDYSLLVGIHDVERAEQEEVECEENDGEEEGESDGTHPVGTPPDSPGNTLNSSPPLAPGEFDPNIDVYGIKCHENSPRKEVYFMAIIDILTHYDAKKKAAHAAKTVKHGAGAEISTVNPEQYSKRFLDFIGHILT
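qHTS, 1536-well: enzyme/substrate mix, compound by pin tool, 5 microM ATP final; RT 60 min; ADP-Glo reagents 1 (45 min) then 2 (30 min); luminescence.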
PI4K2A inh: qHTS for small molecular inhibitors of PI4K2A; activity change, negative = inhibition, % at 76.9 µM; 420,000 compounds, 0.13% hits; purified PI4K2A, ADP-Glo luminescence, 1 h; hits give low values; in the data active = activity change below about -50%; inconclusive = mostly about -30% to -49%
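In this quantitative HTS, ADP production by PI4K2A was quantified luminescently after 1 h at ambient temperature; 100 microM adenosine served as plate-quality control.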
Tb PFK KinaseGlo: Tb PFK orthogonal confirmatory assay using ATP depletion (Kinase-Glo Plus) as an alternative measure of Tb PFK activity: Hit Validation. Tb PFK enzyme, ATP depletion, Kinase-Glo Plus luminescence. shares compounds with Tb PFK inh-1. 1,100 compounds, 47% hits. Potency, µM (highest dose often 57.5 µM); calls by dose curve; note: nearly all actives have a fitted effect of over 60% in size
Tb PFK inh-2: Inhibitors of T. brucei phosphofructokinase: Hit Validation; shares compounds with Tb PFK inh-1; purified T. brucei PFK, ADP-Glo luminescence, 45 min; Potency, µM (highest dose often 57.5 µM), hits mostly inhibitors; 1,100 compounds, 41% hits; note: nearly all actives have a fitted effect of over 60% in size
A number is an active result; – = inactive; ? = inconclusive; · = not tested or not shown. The full list was thinned out, with hits kept by preference. Unless noted, calls come from the whole dose curve; as a rule, active = well fitted curve in the direction sought with a large enough effect; inconclusive = small, poorly fitted or top-dose-only effect, or another doubt; inactive = no such curve, though single readings can be large; an effect the other way counts as inactive or inconclusive.

SMILES	Tb PFK inh-1	Tb PGK inh	Pin1 inh	PI5P4Ka inh	PI4K2A inh	Tb PFK KinaseGlo	Tb PFK inh-2
CC(=O)N[C@@H]1c2c(ccc3ccccc23)OC[C@@H]1COC(C)=O	?	–	–	–	–	–	?
CCOP(=O)(C1=C(O)C(=O)C(C(C)(C)C)=CC1=O)c1ccccc1 (stereo unspecified)	–	–	?	–	–	·	·
Cc1ccc(-c2nc(CN3C(=O)CN=C(c4ccccc4Cl)c4cc(Cl)ccc43)c(C)o2)cc1	·	–	–	·	–	·	·
COc1ccc(-c2nn(CCC#N)cc2C(=O)NCc2ccccc2)cc1OC	–	–	–	–	–	·	·
Cc1cc(Br)ccc1N=C1NC(=O)CS1	?	–	–	–	–	?	–
CCOC(=O)[C@]12Cc3cc(Cl)ccc3[C@H]1N(C1CCCCC1)C(=O)c1cc(OC)ccc12	·	·	·	?	–	·	·
O=c1c(O)cccc2cc(O)c(O)c(O)c12	6.75µM	0.794µM	·	-83.4	?	0.426µM	0.477µM
O=C(O)/C=C\C(=O)Nc1ccc(N2CCN(c3ccc(Cl)c(Cl)c3)CC2)cc1	?	–	–	–	–	5.36µM	10.7µM
COCCCn1c(N)c(C(=O)OCCOC)c2nc3ccccc3nc21	–	–	–	–	–	·	·
O=C(c1cc([N+](=O)[O-])ccc1N1CCNCC1)N1CCOCC1	?	–	–	–	–	·	·
Cc1c(Cl)cnc(NC(=O)COC(=O)c2ccc3ncsc3c2)c1Cl	?	–	–	–	–	–	?
O=C(Cn1cnc([N+](=O)[O-])c1)Nc1ccc(F)c(Cl)c1	23.9µM	–	–	–	–	7.57µM	10.7µM
O=[N+]([O-])c1cccc2c([N+](=O)[O-])cccc12	–	–	–	–	–	·	·
Nc1ccn(Cc2cccc(Cl)c2)n1	26.9µM	–	–	–	–	19µM	?
Cc1nnc2n1-c1sc(CCc3ccc(CC(C)C)cc3)cc1C(c1ccccc1Cl)=NC2C (stereo unspecified)	·	·	·	·	–	·	·
Clc1ccc(COc2ccccn2)cc1Cl	16.9µM	–	–	–	–	12µM	26.9µM
O=C(/C=C/c1ccc(S(=O)(=O)NCc2ccco2)cc1)NCc1cccc(Cl)c1	26.9µM	–	–	–	–	21.3µM	26.9µM
CCOc1ccc(OC(=O)c2ccc3c(=O)n4c(nc3c2)CCC4)cc1	–	–	?	–	–	·	·
COc1cc(/C=C(\C#N)C(=O)c2ccc(O)c(O)c2)cc(I)c1O	1.69µM	?	?	-84.9	–	–	–
CCn1c(C)c(CS(=O)(=O)c2ccccc2)[nH]c1=O	?	–	–	–	–	–	?
Cc1nc([N+](=O)[O-])c(Br)n1Cc1ccc(Cl)c(Cl)c1	21.3µM	–	–	–	–	?	?
Cc1cc(OCC(=O)N2CCN(CCc3ccncc3)CC2)cc(C)c1Cl	·	–	–	·	–	·	·
CS(=O)(=O)NN1C(=O)c2ccccc2NC1c1cc2ccccc2nc1Cl (stereo unspecified)	21.3µM	–	–	–	–	9.53µM	23.9µM
COc1ccc(CN2C(=O)c3cccnc3C2O)cc1 (stereo unspecified)	26.9µM	?	–	–	–	?	?
CCN(C(=O)CSc1ncccc1C(=O)Oc1cccc([N+](=O)[O-])c1)c1cccc(C)c1	–	–	?	–	–	·	·
SMILES	Tb PFK inh-1	Tb PGK inh	Pin1 inh	PI5P4Ka inh	PI4K2A inh	Tb PFK KinaseGlo	Tb PFK inh-2
O=C1CC(=O)N(c2cccc(Cl)c2)C(=O)N1	–	·	–	·	–	·	·
O=C(Nc1ccc2c(c1)OCCO2)c1cccn(Cc2cccc(F)c2)c1=O	·	–	–	·	–	·	·
CC(=O)Nc1cc(C(=O)CSc2nnc(C3CC3)n2C2CC2)ccc1O	?	–	?	-71.7	–	?	?
O=C1NC(=O)N(Cc2ccccc2)C(=O)/C1=C/N1CCCc2ccccc21	–	–	?	–	–	·	·
Oc1c(Cl)cc(Cl)cc1CN1CCN(Cc2ccccc2)CC1	–	–	?	·	–	·	·
COc1ccccc1NS(=O)(=O)c1cccc(-n2c(O)c(C=Nc3ccccc3C(=O)O)c3ccccc3c2=O)c1	?	–	·	-68.7	–	–	?
C=C(C=O)CC1CC(O)[C@]2(C)OC3CC4OC5C[C@]6(C)O[C@]7(C)CCC8OC9C[C@]%10(C)OC%11C(C)=CC(=O)OC%11CC%10OC9C[C@@H](C)C8OC7CC6O[C@]5(C)C/C=C\C4OC3CC2O1 (stereo partly specified)	·	·	·	·	–	·	·
COc1ccccc1OCCNC(=O)Cc1ccc(Cl)c(Cl)c1	?	–	–	–	–	?	?
Cc1csc(N2CCc3ccccc32)n1	–	–	?	–	–	·	·
CCCc1cc(N2CCN(c3cccc(C)c3C)CC2)n2cnnc2n1	·	–	?	·	–	·	·
O=[N+]([O-])c1ncccc1OCc1ccc(Cl)c(Cl)c1	?	–	–	–	–	15.1µM	16.9µM
O=c1oc2ccccc2c(O)c1C(CC(O)c1ccc(-c2ccc(Br)cc2)cc1)c1ccccc1 (stereo unspecified)	·	·	·	·	–	·	·
O=C(COc1ccc(Cl)cc1)Nc1ccc2[nH]ncc2c1	?	–	–	–	–	16.9µM	23.9µM
C=CCN1C[C@@H](C)N([C@H](c2ccc(C(=O)N(CC)CC)cc2)c2cccc(OC)c2)C[C@@H]1C	·	·	·	·	–	·	·
Cc1nc2ccc(Nc3nc4cc(S(=O)(=O)N5CCOCC5)ccc4o3)cc2s1	–	–	–	–	–	·	·
Cc1nc(SCC(=O)N2CCOCC2)c2c(=O)n(C)c(=O)n(C)c2n1	23.9µM	–	–	–	–	–	–
COc1ccc(C(=O)NCc2ccc(Cl)c(Cl)c2)cc1OC	13.5µM	–	–	–	–	8.49µM	26.9µM
CCN(CC)c1ccc(SS(=O)(=O)O)cc1	19µM	–	–	–	–	10.7µM	12µM
S=C(NCc1ccco1)N1CCN(c2cccc(Cl)c2)CC1	?	–	–	–	–	23.9µM	?
O=c1cnn(Cc2ccc(Cl)c(Cl)c2)c2ccccc12	?	–	–	–	–	12µM	23.9µM
O=C(/C=C/c1ccco1)NCc1ccco1	?	–	–	–	–	21.3µM	?
COc1cc(/C=N/NC(=O)CN2CCCCC2)ccc1OCc1ccccc1	–	–	–	–	–	·	·
O=C(O[C@@H]1OC2COC(=O)c3cc(O)c(O)c(O)c3-c3c(cc(O)c(O)c3O)C(=O)O[C@@H]([C@H]1O)[C@@H]2O)c1cc(O)c(O)c(O)c1	2.13µM	–	?	-101.5	?	0.0675µM	0.0849µM
Nc1ccc(O)c2c1C(=O)c1ccccc1C2=O	?	?	·	-96.5	–	–	–
CC(NC(=O)OCc1ccccc1)[P+](=O)O (stereo unspecified)	·	·	·	·	–	·	·
